From PubChem BioAssay AID431 (Sanford-Burnham Center for Chemical Genomics, 2006)
Screen size: about 63,000 compounds; about 1,100 (1.7%) were called active.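 The calls were made as follows: active = compounds whose percent cytotoxicity in the single-dose primary screen, scaled between solvent and toxic-drug controls, exceeds 50; inactive = the rest.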 The list comes from a sample in which actives are over-represented; it also holds similar structures and randomly drawn compounds. Results with a measured potency or affinity are listed apart.

Assay: cytotoxicity in KRAS-transformed pancreatic duct cells, primary screen, cell-based, fluorescence, HTS (AID 431);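 also: 0% = DMSO solvent wells and 100% = doxorubicin-treated wells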
Conditions: HPDE-C7K KRASV12 cells, Alamar Blue viability, 48 h; at 10 µM; active compounds read high
With CCOC(=O)C(C)Oc1ccc(C2NC(=O)NC(C)=C2C(C)=O)cc1Br (stereo unspecified) the cytotoxicity was 8.9% (inactive). In the case of CCNC(=O)CP(=O)(c1ccccc1)c1ccccc1, the cytotoxicity is reported as 1.9% (inactive). For O=C(CSc1nn(-c2ccccc2)c(=S)s1)Nn1cnnc1, the cytotoxicity was -11.8% (inactive). With COc1cc(C(=O)Nc2cccc(-c3nc4cc(C)ccc4o3)c2C)cc(OC)c1OC the cytotoxicity was 14.3% (inactive). For Cn1c(NCC(O)c2ccccc2)nc2c1c(=O)n(Cc1ccc(Cl)cc1)c(=O)n2C (stereo unspecified), the cytotoxicity was 50.4% (active). With O=S(=O)(c1ccc(C2CCCCC2)cc1)N1CCN(c2ncccn2)CC1 the cytotoxicity was 0.7% (inactive). With CC(C)N(Cc1nc(-c2ccc(Cl)cc2)no1)C(=O)CCCN1C(=O)c2ccccc2C1=O the cytotoxicity was 3.9% (inactive). In the case of CCCCNC(=O)c1c(N)n(/N=C/c2cccnc2)c2nc3ccccc3nc12, the cytotoxicity is reported as 12.3% (inactive). With O=C(Nc1nc2c(s1)CCc1ccccc1-2)c1ccco1 the cytotoxicity was 5.1% (inactive). For COc1ccc(C(C(=O)NC(C)(C)C)N(Cc2ccco2)C(=O)CCC(=O)Nc2cc(C)on2)cc1 (stereo unspecified), the cytotoxicity was -10% (inactive). With Cc1ccc(N2CCN(c3ccc(C)cc3)C2c2ccncc2)cc1 the cytotoxicity was -25.3% (inactive). With CCOc1ccc(CNC(=O)NS(=O)(=O)c2ccc(OC)cc2)cc1 the cytotoxicity was -11.3% (inactive). With COc1cccc(-c2nnc(NC(=O)c3ccc(S(=O)(=O)N4CC(C)OC(C)C4)cc3)o2)c1 (stereo unspecified) the cytotoxicity was -4.2% (inactive). With CCCOC(=O)c1ccc(OC(=O)c2ccco2)cc1 the cytotoxicity was 1.8% (inactive). With CCOc1ccccc1C(=O)N1CCN(c2cccc(Cl)c2)CC1 the cytotoxicity was 65.8% (active). For Cc1nnc(C)n1/N=C/c1cc(Br)cc(Br)c1O, the cytotoxicity was 86.5% (active). For Cc1cc(NS(=O)(=O)c2ccc(C3CCCCC3)cc2)no1, the cytotoxicity was -3% (inactive). For COc1ccccc1NC(=O)CC1Nc2ccccc2NC1=O (stereo unspecified), the cytotoxicity was -4.5% (inactive). With Fc1ccc2[nH]c3c(N4CCN(Cc5ccc6c(c5)OCO6)CC4)ncnc3c2c1 the cytotoxicity was 95.1% (active). For O=S(=O)(c1ccc2ccccc2c1)N1CCCCC1, the cytotoxicity was 5.8% (inactive). In the case of O=C(O)CC(CNS(=O)(=O)c1ccccc1)c1ccccc1 (stereo unspecified), the cytotoxicity is reported as 0% (inactive). With CC1=Nn2c(nnc2C2CCCCC2)SC1 the cytotoxicity was -19% (inactive). With Cc1ccc2oc(-c3ccc(NC(=O)c4ccc5c(c4)OCO5)cc3)nc2c1 the cytotoxicity was 85.1% (active). In the case of c1ccc2c(c1)CCN2CCN1CCc2ccccc21, the cytotoxicity is reported as 1.1% (inactive). In the case of Cc1nc(SCC#N)c2c3c(sc2n1)CCC3, the cytotoxicity is reported as -15.5% (inactive). With O=C(NCc1ccccn1)C1CCN(S(=O)(=O)c2cccs2)CC1 the cytotoxicity was -6.5% (inactive). For CCOc1ccccc1NC(=O)CN(c1ccc(OC)cc1)S(=O)(=O)c1c(C)noc1C, the cytotoxicity was 52.8% (active). With O=C(NCc1ccccn1)C1CCCN(S(=O)(=O)c2ccc(Br)cc2)C1 (stereo unspecified) the cytotoxicity was -8.1% (inactive). In the case of Cn1c(CNC(=O)Cc2ccc3c(c2)OCO3)nnc1SCc1ccccc1, the cytotoxicity is reported as -39.1% (inactive). With Cc1ccc(NC(=O)Cn2c(=O)n(Cc3ccco3)c(=N)c3c4c(sc32)COC(C)(C)C4)cc1 the cytotoxicity was 23% (inactive). For NC(=O)c1cc2ccc(O)cc2oc1=NCc1ccccc1, the cytotoxicity was 4.1% (inactive). With O=C(Cn1c(=O)n2ncnc2c2c3c(sc21)CCCC3)c1ccccc1 the cytotoxicity was -20.6% (inactive). In the case of CC(=O)c1c(C)[nH]c(C)c1C(C)=O, the cytotoxicity is reported as -3.5% (inactive). For CC(C)OCC(O)CN (stereo unspecified), the cytotoxicity was -11.2% (inactive). In the case of N#Cc1c(NC(=O)c2ccc(Br)o2)n(-c2ccccc2)c2nc3ccccc3nc12, the cytotoxicity is reported as 58.7% (active). For CCCCN(C)S(=O)(=O)c1ccc(C(=O)Nc2nnc(-c3cccs3)o2)cc1, the cytotoxicity was 32.1% (inactive). In the case of FC(F)(F)c1ccccc1Nc1nccs1, the cytotoxicity is reported as 14.9% (inactive). In the case of O=C(NCc1ccco1)C(c1cccnc1)N(C(=O)Cn1nnc2ccccc21)c1ccc(F)cc1 (stereo unspecified), the cytotoxicity is reported as 9.8% (inactive). For CCOC(=O)C1CCCN(C(=O)c2cc3c(C)nc4ccccc4c3o2)C1 (stereo unspecified), the cytotoxicity was -14.6% (inactive). In the case of Cc1cc(C(=O)CSc2nc3ccccc3n2CCC#N)c(C)n1Cc1cccs1, the cytotoxicity is reported as -13.5% (inactive). In the case of CCCCCC(=O)N(CN1C(=O)CCC1=O)c1ccccc1, the cytotoxicity is reported as -8.7% (inactive). For CCCNc1cc(=O)n(C)c(=O)n1C, the cytotoxicity was 9.9% (inactive). With Cn1c(NCc2ccccc2)nc2c1c(=O)n(Cc1ccc(Br)cc1)c(=O)n2C the cytotoxicity was 21.3% (inactive). For CCn1cc(C(=O)NCc2ccccc2OC)c(=O)c2ccc(C)nc21, the cytotoxicity was -1.4% (inactive). For N#CC1=C(N)OC2=C(C(=O)CCC2)C1c1ccc(OC(=O)N2CCOCC2)cc1 (stereo unspecified), the cytotoxicity was -4.6% (inactive). With Cc1ccccc1N1CCN(C(=O)C2CCCCC2)CC1 the cytotoxicity was -1% (inactive). For CCOc1cccc(-n2nnnc2-c2ccc(OC)cc2)c1, the cytotoxicity was 52.1% (active). With Cc1ccccc1-c1cc(-c2ccccc2O)n[nH]1 the cytotoxicity was 44% (inactive). For CCn1c(=O)c(C(=O)NCCc2ccccc2)c(O)c2ccccc21, the cytotoxicity was -11.5% (inactive). With O=C(NCc1ccccc1)N1CCN(c2ccc(Cl)c(Cl)c2)CC1 the cytotoxicity was -1.9% (inactive). For CC1CCCCC1NC(=O)CSc1nc2ccccc2c(=O)n1Cc1ccco1 (stereo unspecified), the cytotoxicity was -6.9% (inactive). With CCC(C)(C)n1nnnc1C(c1ccc(C)cc1)N1CCN(Cc2cccnc2)CC1 (stereo unspecified) the cytotoxicity was -32% (inactive). In the case of Cc1ccc(C(=O)CC(C(=O)O)n2ccc(C)n2)cc1 (stereo unspecified), the cytotoxicity is reported as 4.5% (inactive). In the case of COc1cc(C(=O)Nc2nc3ccccc3[nH]2)cc(OC)c1OC, the cytotoxicity is reported as -19.5% (inactive). For CCn1c(Cc2ccc(OC)cc2)nnc1SCC(=O)Nc1nc2ccccc2s1, the cytotoxicity was -6.3% (inactive). With Nc1c(S(=O)(=O)c2ccccc2)c2nc3ccccc3nc2n1/N=C/c1ccco1 the cytotoxicity was 45.3% (inactive). In the case of C=CCn1cnc2c(c1=O)c1nc3ccccc3nc1n2/N=C/c1ccccn1, the cytotoxicity is reported as -21.9% (inactive). For N/C(=N\c1nc2c(c(=O)[nH]1)CCCC2)Nc1ccccc1, the cytotoxicity was 12.1% (inactive). For CN(CCOC(=O)c1ccc2c(c1)OCCO2)Cc1ccccc1, the cytotoxicity was -8% (inactive). In the case of Cc1nn(Cc2ccccc2Cl)c(C)c1NC(=O)C1C2CCC(O2)C1C(=O)O (stereo unspecified), the cytotoxicity is reported as 0.4% (inactive). In the case of CCCn1c(Sc2nnnn2-c2ccccc2)n[nH]c1=O, the cytotoxicity is reported as -14.1% (inactive). In the case of O=C(CCn1c(=O)[nH]c2ccccc2c1=O)N1CCN(c2cccc(C(F)(F)F)c2)CC1, the cytotoxicity is reported as -4.3% (inactive). With Cc1nc(NC(=O)c2csc3ccccc23)sc1C the cytotoxicity was 2.8% (inactive). For CSc1nc(N)nc(SCC(=O)c2ccc(C)cc2)c1C#N, the cytotoxicity was -1% (inactive). With C=CCOc1nc2c(c(=O)n(C)c(=O)n2C)n1Cc1ccc(Cl)cc1Cl the cytotoxicity was -24.2% (inactive). For O=C1c2ccccc2NC(c2ccco2)N1O (stereo unspecified), the cytotoxicity was 9.4% (inactive). In the case of Cc1cc(NC(=O)c2cc(-c3cccnc3)nc3c(C)c(C)ccc23)no1, the cytotoxicity is reported as 8.8% (inactive). In the case of Cc1cc(C)c2c(CN3CCN(C)CC3)cc(=O)oc2c1, the cytotoxicity is reported as 9.6% (inactive). In the case of CC1=C(C)C(=O)NC(Nc2nc(C)c3cc(C)cc(C)c3n2)N1 (stereo unspecified), the cytotoxicity is reported as 90.8% (active). In the case of CN1CCCN(C(c2ccccc2)c2ccc(Cl)cc2)CC1 (stereo unspecified), the cytotoxicity is reported as 51% (active). In the case of CCOC(=O)c1ccc(-n2c(=O)[nH]c3ccccc3c2=O)cc1, the cytotoxicity is reported as 3% (inactive). In the case of COc1ccc(OCC(O)Cn2c(=N)n(Cc3ccccc3)c3ccccc32)cc1 (stereo unspecified), the cytotoxicity is reported as 22.1% (inactive). For COc1cc2c(cc1NC(=O)CN1C(=O)NC3(CCc4ccccc43)C1=O)oc1ccccc12 (stereo unspecified), the cytotoxicity was 55% (active). In the case of c1ccc(-n2nnnc2Sc2n[nH]c(-c3ccncc3)n2)cc1, the cytotoxicity is reported as -8.6% (inactive). In the case of Cc1cc(N2CCN(c3ccccc3)CC2)nc(-c2ccccc2)n1, the cytotoxicity is reported as -1.4% (inactive). For CCOc1cc(N2CCOCC2)c(OCC)cc1NC(=O)COc1cccc2cccnc12, the cytotoxicity was 51% (active). For Cc1cc(C)c(C#N)c(N2CCCC(C(N)=O)C2)n1 (stereo unspecified), the cytotoxicity was -4.9% (inactive). With Oc1ccc(Nc2nc(NCC3CCCO3)c3ccccc3n2)cc1 (stereo unspecified) the cytotoxicity was 46.8% (inactive). In the case of COC(=O)c1c(NC(=O)c2ccc(Br)s2)sc2c1CCC2, the cytotoxicity is reported as 64.4% (active). For COc1cccc(-c2cc(C(=O)N3CCN(C(c4ccccc4)c4ccccc4)CC3)no2)c1, the cytotoxicity was -8.3% (inactive). With CCNC(=O)c1cc2c(=O)n3cccc(C)c3nc2n(CCc2ccccc2)c1=N the cytotoxicity was 66.8% (active). With COc1cc2cc(C)c(SCC(=O)N3CCOCC3)nc2cc1OC the cytotoxicity was -9.8% (inactive). With CC(C)COc1ccc(C2NC(=O)NC2=O)cc1 (stereo unspecified) the cytotoxicity was 3.8% (inactive). With c1cncc(Nc2nc(-c3ccncc3)cs2)c1 the cytotoxicity was 4.9% (inactive). With COC(=O)c1cccc(NC(=O)CSc2nnc(COc3ccccc3)n2C)c1 the cytotoxicity was 8.3% (inactive). With C=CCOc1ccccc1CNn1nnnc1N the cytotoxicity was -4.5% (inactive). With Cc1ccc(NC(=O)CSCc2c(C)noc2C)cc1C the cytotoxicity was -2.9% (inactive). In the case of O=C(Nc1ccc2c(c1)OCCO2)C1CCCN(S(=O)(=O)c2cnc[nH]2)C1 (stereo unspecified), the cytotoxicity is reported as -1.8% (inactive). For CCSc1sccc1C1C(C#N)=C(N)N(c2cccnc2)C2=C1C(=O)CC(C)(C)C2 (stereo unspecified), the cytotoxicity was 30.9% (inactive). In the case of CCOC(=O)c1sc(NC(=O)CSc2nc3c(cc2C#N)CCCCCC3)c(C#N)c1C, the cytotoxicity is reported as 81.6% (active). In the case of Cc1ccccc1-c1nc(CS(=O)(=O)CC(=O)NCc2ccc3c(c2)OCO3)c(C)o1, the cytotoxicity is reported as 14.4% (inactive). With CC(C)Oc1ccccc1C1CC(=O)Nc2cc3c(cc21)OCO3 (stereo unspecified) the cytotoxicity was 42.7% (inactive). In the case of CC1=C(C#N)C(C)C2=C(CC(C)(C)CC2=O)N1 (stereo unspecified), the cytotoxicity is reported as -3.6% (inactive). In the case of CCOc1cc(C2C(C#N)=C(N)OC3CCCC(=O)C32)ccc1OCCN1CCOCC1 (stereo unspecified), the cytotoxicity is reported as -27% (inactive). In the case of O=C(CCC(=O)N(CC(=O)NC1CCCCC1)c1ccc2c(c1)OCO2)Nc1ccccn1, the cytotoxicity is reported as -8.1% (inactive). For CCn1c(SCC(=O)Nc2ccc3c(c2)c2ccccc2n3CC)nnc1-c1cnccn1, the cytotoxicity was 12.2% (inactive).
